Measured values taken from PubChem BioAssay (Tox21).
Values without a mark were called inactive. Results filed as inconclusive are left out. Entries that show only a call come without a potency. Calls of active or inactive are those of the source. Unless noted, calls come from the whole dose curve; as a rule, active = well fitted curve in the direction sought with a large enough effect in the repeat runs; inconclusive = weak or mixed curves; inactive = no such curve, though single readings can be large; an effect the other way counts as inactive or inconclusive.

How the values were obtained:
[1] = target: Thyrotropin receptor (Homo sapiens) (UniProt P16473); assay: qHTS assay to identify small molecule antagonists of the thyroid stimulating hormone receptor (TSHR) signaling pathway (AID 1259385; calls by dose curve; note: nearly all actives have a fitted effect of over 20% in size; note: potency is the fitted concentration of half-maximal effect)
Sequence of Thyrotropin receptor (Homo sapiens) (P16473 whole entry, looked up): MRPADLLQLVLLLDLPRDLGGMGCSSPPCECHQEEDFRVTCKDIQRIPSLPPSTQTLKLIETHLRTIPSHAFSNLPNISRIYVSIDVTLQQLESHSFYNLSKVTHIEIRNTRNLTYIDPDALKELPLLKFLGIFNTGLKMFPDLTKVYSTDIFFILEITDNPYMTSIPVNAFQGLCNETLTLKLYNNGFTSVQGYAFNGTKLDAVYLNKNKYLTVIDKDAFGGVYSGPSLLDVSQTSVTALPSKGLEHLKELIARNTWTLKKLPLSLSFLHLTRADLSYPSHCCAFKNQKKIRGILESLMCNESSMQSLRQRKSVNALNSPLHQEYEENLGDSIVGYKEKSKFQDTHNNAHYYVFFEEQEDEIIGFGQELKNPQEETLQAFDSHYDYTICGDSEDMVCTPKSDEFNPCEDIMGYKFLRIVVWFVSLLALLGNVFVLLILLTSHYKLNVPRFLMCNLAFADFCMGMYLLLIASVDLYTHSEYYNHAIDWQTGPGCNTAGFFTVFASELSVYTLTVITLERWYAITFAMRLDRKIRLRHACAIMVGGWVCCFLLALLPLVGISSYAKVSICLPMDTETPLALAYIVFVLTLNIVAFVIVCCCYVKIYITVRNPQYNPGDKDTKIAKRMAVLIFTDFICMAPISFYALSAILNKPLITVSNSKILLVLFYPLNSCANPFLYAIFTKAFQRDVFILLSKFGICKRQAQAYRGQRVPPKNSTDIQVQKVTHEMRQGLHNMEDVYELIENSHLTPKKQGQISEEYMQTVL
In short: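 TSHR-HEK293 cells were plated and held 18 h at 37C/5% CO2, then given compound plus Ro20-1724 and stimulated with TSH at 1.5 ng/mL final. After 30 min at room temperature, cAMP was detected with cAMP-d2/anti-cAMP-cryptate (1 h) by fluorescence.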

[2] = qHTS assay to identify small molecule agonists of the estrogen receptor alpha (ER-alpha) signaling pathway in the presence of an antagonist - cell viability counter screen (AID 1259386);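 note: series mostly up to about 92 µM; cells exposed to compounds for 22 h at 37 °C before the viability read; nearly all actives have a fitted effect of over 30% in size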
In short: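 In this counter screen, compound effects on VM7Luc4E2 viability were tested in the presence of the antagonist ICI-182,780 at 10.0nM final. Compounds were dosed at 15 concentrations, exposure lasted 22hr, and the CellTiter-Fluor signal was read.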

[3] = target: Progesterone receptor (Homo sapiens) (UniProt P06401); assay: qHTS assay to identify small molecule agonists of the progesterone receptor (PR) signaling pathway (AID 1346784; calls by dose curve; note: nearly all actives have a fitted effect of over 30% in size)
Sequence of Progesterone receptor (Homo sapiens) (P06401 whole entry, looked up): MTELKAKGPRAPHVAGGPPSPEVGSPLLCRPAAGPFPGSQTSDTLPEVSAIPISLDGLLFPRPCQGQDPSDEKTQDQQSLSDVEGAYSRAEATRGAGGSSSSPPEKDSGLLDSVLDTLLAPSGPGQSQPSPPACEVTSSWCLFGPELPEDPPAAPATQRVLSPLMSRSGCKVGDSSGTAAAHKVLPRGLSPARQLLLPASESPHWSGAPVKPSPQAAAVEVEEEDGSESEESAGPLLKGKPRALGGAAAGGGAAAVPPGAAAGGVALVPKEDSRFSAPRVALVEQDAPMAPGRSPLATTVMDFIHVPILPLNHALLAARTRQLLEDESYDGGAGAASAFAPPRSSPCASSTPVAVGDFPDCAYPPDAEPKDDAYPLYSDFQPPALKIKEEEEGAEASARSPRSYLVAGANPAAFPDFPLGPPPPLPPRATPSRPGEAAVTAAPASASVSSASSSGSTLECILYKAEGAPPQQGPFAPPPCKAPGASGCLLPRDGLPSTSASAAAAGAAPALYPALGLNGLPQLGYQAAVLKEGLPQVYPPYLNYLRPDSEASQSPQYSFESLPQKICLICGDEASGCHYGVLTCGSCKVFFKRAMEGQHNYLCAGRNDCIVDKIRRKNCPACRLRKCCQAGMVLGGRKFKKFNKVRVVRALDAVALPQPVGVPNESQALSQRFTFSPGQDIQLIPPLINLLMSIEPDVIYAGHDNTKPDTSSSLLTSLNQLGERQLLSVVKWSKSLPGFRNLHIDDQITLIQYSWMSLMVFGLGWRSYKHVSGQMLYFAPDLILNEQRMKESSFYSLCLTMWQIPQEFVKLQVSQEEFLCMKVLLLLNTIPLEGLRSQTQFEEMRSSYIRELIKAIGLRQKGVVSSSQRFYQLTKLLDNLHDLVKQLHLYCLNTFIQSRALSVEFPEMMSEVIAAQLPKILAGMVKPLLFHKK
In short: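 Fluorescence from LiveBLAzer B/G FRET substrate cleavage (2 hr, RT) reported PR activation in PR-UAS-bla HEK 293T cells treated 16 hr at 37C/5% CO2 with compounds; medium contained 2% charcoal-stripped FBS.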

[4] = qHTS assay to identify small molecule antagonists of the progesterone receptor (PR) signaling pathway - cell viability counter screen (AID 1346798); note: nearly all actives have a fitted effect of over 50% in size; note: potency is the fitted concentration of half-maximal effect
In short: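 CellTiter-Glo luminescence; PR-UAS-bla HEK293T, 3,000 cells/well; compound + R5020, 16 hr, 37C/5% CO2; 30 min RT before read.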

[5] = qHTS assay to identify small molecule agonists of the progesterone receptor (PR) signaling pathway - cell viability counter screen (AID 1346799; calls by dose curve; note: nearly all actives have a fitted effect of over 45% in size; note: potency is the fitted concentration of half-maximal effect)
In short: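 In parallel with the beta-lactamase readout, cytotoxicity toward PR-UAS-bla HEK293T cells was measured by CellTiter-Glo luminescence following 16 hr compound incubation in 2% charcoal-stripped FBS medium.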

[6] = qHTS assay to identify small molecule antagonists of the TGF-beta/Smad signaling pathway - cell viability counter screen (AID 1346824); note: nearly all actives have a fitted effect of over 50% in size
In short: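 SBE-bla HEK 293T cells were plated overnight at 37 C, then given compounds in DMSO plus TGF-beta1 (added as 0.25 ng/mL solution) for 5 hr. After the bla read, CellTiter-Glo was added to the same wells and luminescence read after 30 min at room temperature.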

[7] = qHTS assay to identify small molecule agonists of the TGF-beta/Smad signaling pathway - cell viability counter screen (AID 1346829); note: top concentration of the series differs between compounds; nearly all actives have a fitted effect of over 45% in size
In short: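 Tox21 qHTS format: SBE-bla HEK 293T cells treated with DMSO-dissolved compounds for 5 hr; CellTiter-Glo luminescence after 30 min at room temperature.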

[8] = target: Thyrotropin-releasing hormone receptor (Homo sapiens) (UniProt P34981); assay: qHTS assay to identify small molecule antagonists of the thyrotropin-releasing hormone receptor (TRHR) signaling pathway (AID 1346877; active = well fitted inhibition curve with a large enough effect in the repeat runs, not every such curve was filed as active; note: series mostly up to about 51 µM)
Sequence of Thyrotropin-releasing hormone receptor (Homo sapiens) (P34981 whole entry, looked up): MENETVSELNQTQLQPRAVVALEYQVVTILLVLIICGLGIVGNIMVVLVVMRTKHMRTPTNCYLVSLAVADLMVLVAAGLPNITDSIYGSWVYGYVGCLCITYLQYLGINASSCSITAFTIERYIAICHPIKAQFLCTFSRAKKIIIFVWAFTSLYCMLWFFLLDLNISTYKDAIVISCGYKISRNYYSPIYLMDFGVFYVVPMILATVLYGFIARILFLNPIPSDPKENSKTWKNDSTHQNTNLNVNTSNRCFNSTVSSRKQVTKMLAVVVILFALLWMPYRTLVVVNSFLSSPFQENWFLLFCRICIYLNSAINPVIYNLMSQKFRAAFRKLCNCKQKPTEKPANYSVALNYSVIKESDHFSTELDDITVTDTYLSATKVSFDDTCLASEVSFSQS
In short: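 Kinetic fluorescence (3 min, 1 s resolution) following stimulation with TRH at 1 nM final; HEK293 cells bearing human TRHR; 5 min compound preincubation at RT; concentration-response over 15 points, triplicates.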

[9] = target: Thyrotropin-releasing hormone receptor (Homo sapiens) (UniProt P34981); assay: qHTS assay to identify small molecule agonists of the thyrotropin-releasing hormone receptor (TRHR) signaling pathway (AID 1346891; calls by dose curve;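 note: HEK293 cells expressing TRHR with calcium dye readout; series mostly up to about 58 µM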)
In short: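 Compounds were tested as agonists at 15 concentrations, in triplicate, on TRHR-Hek293 cells; calcium-sensitive dye fluorescence was recorded for 3 min following addition.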

[10] = Human pregnane X receptor (PXR) small molecule agonists, qHTS cell viability counter screen (AID 1346977); note: nearly all actives have a fitted effect of over 50% in size
In short: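 Viability counter screen: CellTiter-Fluor signal in PXR-Luc HepG2 cells, 24hr compound exposure, 37C, 5% CO2.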

[11] = Caspase-3/7 induction in HepG2 cells by small molecules, qHTS assay (AID 1346978); note: nearly all actives have a fitted effect of over 15% in size
In short: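 Wild-type HepG2 cells (2,000/well) were settled 5 h at 37 C, 5% CO2, then exposed to compounds in DMSO for 17 h. Caspase-3/7 activity was read by luminescence 30 min after adding Caspase-Glo 3/7 reagent at room temperature.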

[12] = Caspase-3/7 induction in CHO-K1 cells by small molecules, qHTS cell viability counter screen (AID 1346979); note: nearly all actives have a fitted effect of over 35% in size
In short: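 Viability readout by fluorescence (CellTiter-Fluor) on wild-type CHO-K1 cells exposed for 16hr at 37C and 5% CO2 to compounds delivered in DMSO; reagent incubated 1hr before reading.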

[13] = Caspase-3/7 induction in CHO-K1 cells by small molecules, qHTS assay (AID 1346980); note: nearly all actives have a fitted effect of over 15% in size
In short: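 Wild-type cells were seeded at 1,500 per well and settled 5 hr at 37 C, 5% CO2, then exposed to DMSO-dissolved compounds for 17 hr. Caspase-Glo 3/7 reagent was added, and luminescence was read after 30min at room temperature.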

[14] = Caspase-3/7 induction in HepG2 cells by small molecules, qHTS cell viability counter screen (AID 1346981); note: series mostly up to about 92 µM; nearly all actives have a fitted effect of over 30% in size
In short: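 In this quantitative HTS counter screen, compounds delivered in DMSO were left on unmodified HepG2 cells for 16 hr at 37 C. Viability was then determined fluorometrically with CellTiter-Fluor, in parallel with caspase-3/7 induction in the same wells.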

[15] = target: Nuclear receptor subfamily 1 group I member 2 (Homo sapiens) (UniProt O75469); assay: Human pregnane X receptor (PXR) small molecule agonists, qHTS assay (AID 1346982); note: nearly all actives have a fitted effect of over 35% in size; note: potency is the fitted concentration of half-maximal effect
Sequence of Nuclear receptor subfamily 1 group I member 2 (Homo sapiens) (O75469 whole entry, looked up): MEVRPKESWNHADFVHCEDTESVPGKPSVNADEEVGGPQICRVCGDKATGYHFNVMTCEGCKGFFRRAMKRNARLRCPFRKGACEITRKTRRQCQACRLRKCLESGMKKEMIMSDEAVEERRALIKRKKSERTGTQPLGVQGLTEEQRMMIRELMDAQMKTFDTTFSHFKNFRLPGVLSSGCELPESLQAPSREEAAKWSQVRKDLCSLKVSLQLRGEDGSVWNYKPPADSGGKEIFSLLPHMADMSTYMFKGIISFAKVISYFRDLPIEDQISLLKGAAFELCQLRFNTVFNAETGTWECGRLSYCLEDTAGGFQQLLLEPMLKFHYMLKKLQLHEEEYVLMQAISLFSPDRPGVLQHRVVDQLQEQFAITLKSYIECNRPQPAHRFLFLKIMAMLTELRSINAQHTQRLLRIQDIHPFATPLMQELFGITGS
In short: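 Reporter HepG2 cells expressing PXR-Luc are cultured in charcoal-stripped FBS (5%), treated with compounds for 24 hr at 37 C, and assayed by ONE-Glo luminescence after 30 min at room temperature.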

[16] = target: Cytochrome P450 2D6 (Homo sapiens) (UniProt P10635); assay: Cytochrome P450 Family 2 Subfamily D Member 6 (CYP2D6) small molecule antagonists: luciferase reporter qHTS assay (AID 1671196); note: nearly all actives have a fitted effect of over 50% in size; note: potency is the fitted concentration of half-maximal effect
Sequence of Cytochrome P450 2D6 (Homo sapiens) (P10635 whole entry, looked up): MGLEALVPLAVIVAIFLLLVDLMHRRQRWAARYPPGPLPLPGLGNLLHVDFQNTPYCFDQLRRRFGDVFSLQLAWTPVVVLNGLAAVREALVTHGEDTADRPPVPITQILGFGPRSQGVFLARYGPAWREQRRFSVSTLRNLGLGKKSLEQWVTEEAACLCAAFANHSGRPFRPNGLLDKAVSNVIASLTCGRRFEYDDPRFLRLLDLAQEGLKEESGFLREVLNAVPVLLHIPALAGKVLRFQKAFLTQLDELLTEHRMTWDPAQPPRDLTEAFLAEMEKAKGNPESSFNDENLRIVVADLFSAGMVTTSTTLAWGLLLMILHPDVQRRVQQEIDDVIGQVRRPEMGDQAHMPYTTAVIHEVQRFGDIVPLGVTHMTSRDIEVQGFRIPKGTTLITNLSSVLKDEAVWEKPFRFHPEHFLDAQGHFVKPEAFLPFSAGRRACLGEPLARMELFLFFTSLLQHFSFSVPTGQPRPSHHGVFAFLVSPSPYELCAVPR
In short: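 Test chemicals meet CYP2D6 plus proluciferin substrate (10 min, RT); NADPH regenerating solution then drives turnover for 1 h. Detection reagent halts the reaction; luminescence measured after 20 min.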

[17] = target: Progesterone receptor (Homo sapiens) (UniProt P06401); assay: qHTS assay to identify small molecule antagonists of the progesterone receptor (PR) signaling pathway (AID 1346795; active = well fitted inhibition curve with a large enough effect in the signal ratio in the repeat runs, not every such curve was filed as active; the % refers to the signal ratio)
In short: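 Fluorescence intensity measured 2 hr after adding beta-lactamase FRET substrate to PR-UAS-bla HEK293T cells that had been co-treated 16 hr with compound and 1 nM R5020 (final concentration) in 2% charcoal-stripped FBS.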

[18] = qHTS assay to identify small molecule agonists of the TGF-beta/Smad signaling pathway (AID 1346859; active = well fitted activation curve with a large enough effect in the signal ratio in the repeat runs, not every such curve was filed as active; the % refers to the signal ratio; note: series mostly up to about 77 µM)
In short: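 After overnight seeding, SBE-bla HEK 293T cells are dosed with compounds in DMSO and kept 5 hr at 37 C, 5% CO2. LiveBLAzer-type FRET substrate is then applied for 2 hr at room temperature.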

[19] = target: Nuclear receptor subfamily 1 group I member 2 (Rattus norvegicus) (UniProt Q9R1A7); assay: Rat pregnane X receptor (rPXR) activation by small molecules, qHTS assay (AID 1346983); settings: rPXR luciferase reporter cells, One-Glo luminescence, 24 h; max activation: hits give high values; note: nearly all actives have a fitted effect of over 20% in size
Sequence of Nuclear receptor subfamily 1 group I member 2 (Rattus norvegicus) (Q9R1A7 whole entry, looked up): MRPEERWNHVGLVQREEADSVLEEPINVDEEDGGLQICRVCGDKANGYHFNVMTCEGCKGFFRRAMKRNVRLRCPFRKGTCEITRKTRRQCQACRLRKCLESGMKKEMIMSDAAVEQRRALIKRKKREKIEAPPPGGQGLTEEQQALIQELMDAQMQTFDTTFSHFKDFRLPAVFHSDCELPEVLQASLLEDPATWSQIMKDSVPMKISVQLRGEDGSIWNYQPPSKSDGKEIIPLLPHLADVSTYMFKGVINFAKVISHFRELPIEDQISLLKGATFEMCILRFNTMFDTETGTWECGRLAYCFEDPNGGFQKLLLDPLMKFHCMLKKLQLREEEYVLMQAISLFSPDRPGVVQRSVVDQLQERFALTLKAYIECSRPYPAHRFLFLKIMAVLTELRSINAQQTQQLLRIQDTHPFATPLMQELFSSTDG
In short: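 Cell-based rPXR luciferase reporter assay, 2,000 cells per well, rested 5hr at 37 C before compound addition in DMSO, then 24 hr at 37 C. One-Glo reagent was added and luminescence read after 30 min at room temperature.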

[20] = target: Nuclear receptor subfamily 1 group I member 2 (Homo sapiens) (UniProt O75469); assay: Human pregnane X receptor (PXR) activation by small molecules, qHTS assay (AID 1346985); note: nearly all actives have a fitted effect of over 40% in size
In short: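 DPX-2 cells (HepG2 co-transfected with a PXR response element and a CYP3A4-promoter luciferase construct) were seeded at 2,000 per well, rested 5 hr at 37C, then exposed to DMSO-dissolved compounds for 24 hr. Activation was read as luciferase luminescence.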

SMILES	Potency [1]	Potency [2]	Potency [3]	Potency [4]	Potency [5]	outcome [6]	outcome [7]	outcome [8]	outcome [9]	Potency [10]	Potency [11]	Potency [12]	Potency [13]	Potency [14]	Potency [15]	Potency [16]	Potency [17]	outcome [18]	max activation [19] [%]	Potency [20]
Cc1c(-c2cccnc2)c2ccccc2n1CCCCC(=O)O	inactive	inactive	inactive	inactive	inactive	inactive	inactive	inactive	inactive	inactive	inactive	inactive	inactive	inactive	inactive	inactive				
O=P(c1ccccc1)(c1ccccc1)c1ccccc1	inactive	inactive	inactive		inactive	inactive	inactive	inactive	inactive	inactive	inactive	inactive	inactive		27.3 µM (active)	inactive	inactive	inactive		
O=S(=O)(O)c1cc(Cl)c(Cl)cc1Cl	inactive	inactive	inactive	30.6 µM (active)	30.6 µM (active)	inactive	inactive	inactive	inactive	inactive	inactive	inactive	inactive	inactive	inactive					
O=C1OC(=O)C2CC=CCC12 (stereo not drawn)	inactive	inactive	inactive		inactive	inactive	inactive	inactive	inactive	inactive	inactive	inactive	inactive		inactive	35.7 µM (active)	inactive	inactive		
COC(=O)/C=C/C(C)=C\C=C\C(C)=C\C=C\C=C(C)\C=C\C=C(C)\C=C\C(=O)O	inactive	inactive	inactive		inactive		inactive	inactive	inactive		inactive	inactive	inactive	inactive	54.5 µM (active)	39.9 µM (active)	inactive	inactive		
CC(C(=O)O)c1ccc2c(c1)Cc1cccnc1O2 (stereo not drawn)	inactive	inactive	inactive		inactive	inactive	inactive	inactive	inactive	inactive	inactive	inactive	inactive	inactive			inactive		-0.373	
Cc1ccccc1CCO	inactive	inactive	inactive		inactive	inactive	inactive	inactive	inactive		inactive	inactive	inactive	inactive	inactive	inactive	inactive	inactive		
Cc1ccc2c(Cl)cc(Cl)c(O)c2n1	inactive	inactive	inactive		inactive	inactive	inactive	inactive	inactive	inactive	inactive	inactive	inactive	inactive	inactive	inactive	inactive	inactive		
O=C(c1ccco1)N1CCNCC1	inactive	inactive	inactive		inactive	inactive	inactive	inactive	inactive	inactive	inactive	inactive	inactive	inactive	inactive	inactive	inactive	inactive		
O=c1[nH][nH]c2ccccc12	inactive	inactive	inactive	inactive	inactive	inactive	inactive	inactive	inactive		inactive	inactive	inactive		inactive			inactive		
CCN(CCCCOC(=O)c1ccc(OC)c(OC)c1)C(C)Cc1ccc(OC)cc1 (stereo not drawn)	29.8 µM (active)	inactive	inactive	inactive			inactive	inactive	inactive	inactive	inactive	inactive	inactive	inactive	inactive		inactive	inactive	3.44	inactive
CC(C)CC(C)(C)C	inactive	inactive	inactive	inactive	31.8 µM (active)	inactive	inactive	inactive	inactive	inactive	inactive	inactive	inactive	inactive				inactive		
Cc1cc(SC2=C(O)C[C@@](CCc3ccc(N)cc3)(C(C)C)OC2=O)c(C(C)(C)C)cc1CO	inactive	inactive	inactive		inactive	inactive	inactive	inactive	inactive	inactive	inactive	inactive	inactive			inactive	inactive			
